PubChem BioAssay (EPA / NIEHS)
Calls of active or inactive are those of the source. Rule for the calls: active = hit-call score of the fitted dose curve at least 0.9, where 1 is the maximum; inactive = score below 0.9.

Key:
Conditions in all cases: mRNA level, 48 h; actives raise or lower the signal
[1] = read-out: ABC Transporter (ABCB1), ABCB1 (gene 5243); test: LTEA_HepaRG_ABCB1: Life Technologies and Expression Analysis (LTEA) Assay for ABC Transporter (ABCB1) using HepaRG (AID 2283460)
How it was run: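 HepaRG, 48 h exposure, 8-pt half-log series from 100 uM, 0.5% DMSO vehicle, duplicates. Readout: ABCB1 transcript by Fluidigm TaqMan qRT-PCR, housekeeping-normalized; bidirectional curve fit vs DMSO baseline.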

[2] = read-out: growth arrest and DNA damage 45 (GADD45B), GADD45B (gene 4616); test: LTEA_HepaRG_GADD45B: Life Technologies and Expression Analysis (LTEA) Assay for growth arrest and DNA damage 45 (GADD45B) using HepaRG (AID 2283461)
How it was run: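 Transcript level quantified by Fluidigm TaqMan qRT-PCR with three housekeeping genes for normalization, analyzed for up- or down-regulation against 0.5% DMSO. HepaRG cultures dosed 48 h at eight half-log concentrations up to 100 uM, duplicates.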

[3] = read-out: ABC Transporter (ABCC3), ABCC3 (gene 8714); test: LTEA_HepaRG_ABCC3: Life Technologies and Expression Analysis (LTEA) Assay for ABC Transporter (ABCC3) using HepaRG (AID 2283462)
How it was run: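 Transcript level by TaqMan qRT-PCR, normalised to three housekeeping genes, fitted in both directions relative to vehicle. Chemicals tested in duplicate at eight half-log concentrations up to 100 uM for 48 h on HepaRG cells (0.5% DMSO).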

[4] = read-out: ABC Transporter (ABCB11), ABCB11 (gene 8647); test: LTEA_HepaRG_ABCB11: Life Technologies and Expression Analysis (LTEA) Assay for ABC Transporter (ABCB11) using HepaRG (AID 2283463)
How it was run: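 HepaRG, 48 h exposure, 8-pt half-log CRC top 100 uM, 0.5% DMSO vehicle, duplicates. Readout: TaqMan qRT-PCR of ABCB11 mRNA, housekeeping-normalized (ACTB/GAPDH/POLR2A). Bidirectional fit vs DMSO baseline.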

[5] = read-out: ABC Transporter (ABCC2), ABCC2 (gene 1244); test: LTEA_HepaRG_ABCC2: Life Technologies and Expression Analysis (LTEA) Assay for ABC Transporter (ABCC2) using HepaRG (AID 2283464)
How it was run: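 Endpoint is ABCC2 transcript level from qRT-PCR, normalized to three housekeeping genes and fitted bidirectionally relative to DMSO. Human HepaRG cells received test chemical for 48 h at up to 100 uM (8 points, half-log steps, 0.5% DMSO), duplicate wells.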

[6] = read-out: Broad substrate specificity ATP-binding cassette transporter ABCG2 (Homo sapiens) (UniProt Q9UNQ0); test: LTEA_HepaRG_ABCG2: Life Technologies and Expression Analysis (LTEA) Assay for ABC Transporter (ABCG2) using HepaRG (AID 2283465)
How it was run: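 HepaRG, 48 h exposure, 8-pt half-log series from 100 uM, 0.5% DMSO vehicle, duplicates. Readout: ABCG2 transcript by qRT-PCR (Fluidigm array), housekeeping-normalized; bidirectional curve fit relative to DMSO baseline.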

[7] = read-out: ATP-citrate lyase (ACLY), ACLY (gene 47); test: LTEA_HepaRG_ACLY: Life Technologies and Expression Analysis (LTEA) Assay for ATP-citrate lyase (ACLY) using HepaRG (AID 2283466)
How it was run: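 qRT-PCR readout of ACLY transcript after 48 h chemical treatment of HepaRG cells; expression normalized to three housekeeping genes. Eight-point half-log series, highest 100 uM, 0.5% DMSO vehicle. Gain or loss fitted against DMSO baseline.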

[8] = read-out: Peroxisomal acyl-coenzyme A oxidase 1 (ACOX1) gene, ACOX1 (gene 51); test: LTEA_HepaRG_ACOX1: Life Technologies and Expression Analysis (LTEA) Assay for Peroxisomal acyl-coenzyme A oxidase 1 (ACOX1) gene using HepaRG (AID 2283467)
How it was run: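 HepaRG, 48 h chemical exposure, 8-pt half-log series from 100 uM top, 0.5% DMSO vehicle, duplicates. Readout: ACOX1 mRNA by Fluidigm qRT-PCR, housekeeping-normalized; bidirectional fit vs DMSO baseline.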

[9] = read-out: Alkaline Phosphatase, Placental (ALPP) gene, ALPP (gene 250); test: LTEA_HepaRG_ALPP: Life Technologies and Expression Analysis (LTEA) Assay for Alkaline Phosphatase, Placental (ALPP) gene using HepaRG (AID 2283468);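 for AC50: differentiated human HepaRG liver cells in serum-free induction medium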
How it was run: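 ALPP transcript level, measured by qRT-PCR and normalized to three housekeeping genes (ACTB, GAPDH, POLR2A), after 48 h dosing of differentiated HepaRG in serum-free induction medium. Top concentration 100 uM with half-log dilutions (8 points, 0.5% DMSO, duplicates); bidirectional fitting relative to DMSO.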

[10] = read-out: Bcl-2 (BAD) gene, BAD (gene 572); test: LTEA_HepaRG_BAD: Life Technologies and Expression Analysis (LTEA) Assay for Bcl-2 (BAD) gene using HepaRG (AID 2283469)
How it was run: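 HepaRG, 48 h exposure, 8-pt half-log curve from 100 uM in 0.5% DMSO, duplicates. Readout: TaqMan qRT-PCR for BAD mRNA, housekeeping-normalised (ACTB/GAPDH/POLR2A); gain or loss fitted against DMSO baseline.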

[11] = read-out: Bcl-2 (BAX) gene, BAX (gene 581); test: LTEA_HepaRG_BAX: Life Technologies and Expression Analysis (LTEA) Assay for Bcl-2 (BAX) gene using HepaRG (AID 2283470)
How it was run: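 qRT-PCR read-out of BAX mRNA, normalized to three housekeeping genes, after 48 h chemical exposure of human HepaRG cells in serum-free induction medium; eight-point half-log series, top 100 uM, 0.5% DMSO vehicle; bidirectional fit versus DMSO.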

[12] = read-out: Alpha-fetoprotein (AFP) gene, AFP (gene 174); test: LTEA_HepaRG_AFP: Life Technologies and Expression Analysis (LTEA) Assay for Alpha-fetoprotein (AFP) gene using HepaRG (AID 2283472)
How it was run: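 qRT-PCR (Fluidigm TaqMan) readout of AFP transcript, normalized to three housekeeping genes, fitted bidirectionally against 0.5% DMSO baseline. HepaRG cells received chemicals for 48 h in serum-free induction medium, top concentration 100 uM, half-log steps.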

[13] = read-out: BCL2L11 (gene 10018); test: LTEA_HepaRG_BCL2L11: Life Technologies and Expression Analysis (LTEA) Assay for Bcl-2 (BCL2L11) gene using HepaRG (AID 2283473)
How it was run: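 BCL2L11 transcript levels are measured by Fluidigm qRT-PCR, normalized to three housekeeping genes. HepaRG cultures were plated 48 h, then treated 48 h with test chemical (top 100 uM, half-log, 0.5% DMSO vehicle); curves were fitted bidirectionally against DMSO.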

[14] = read-out: Apolipoprotein A-V (APOA5) gene, APOA5 (gene 116519); test: LTEA_HepaRG_APOA5: Life Technologies and Expression Analysis (LTEA) Assay for Apolipoprotein A-V (APOA5) gene using HepaRG (AID 2283474)
How it was run: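 APOA5 transcript levels were quantified by qRT-PCR, normalized to three housekeeping genes, after 48 h chemical treatment of HepaRG cells (8 points, 100 uM maximum, half-log steps, 0.5% DMSO). Curves fitted in both directions against vehicle.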

[15] = read-out: Apoptosis regulator Bcl-2 (Homo sapiens) (UniProt P10415); test: LTEA_HepaRG_BCL2: Life Technologies and Expression Analysis (LTEA) Assay for Bcl-2 gene using HepaRG (AID 2283475)
How it was run: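 qRT-PCR read-out (Fluidigm TaqMan) of BCL2 transcript, normalised to three housekeeping genes, after 48 h chemical exposure of HepaRG cells; 8-point half-log series, top 100 uM, 0.5% DMSO vehicle. Gain or loss of signal fitted relative to DMSO baseline.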

[16] = read-out: Bcl-2 (BID) gene, BID (gene 637); test: LTEA_HepaRG_BID: Life Technologies and Expression Analysis (LTEA) Assay for Bcl-2 (BID) gene using HepaRG (AID 2283476)
How it was run: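 HepaRG, 48 h exposure, 8-pt half-log series, top 100 uM, 0.5% DMSO vehicle, duplicates. Readout: BID mRNA by TaqMan qRT-PCR; housekeeping-normalized; bidirectional curve fit vs DMSO baseline.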

[17] = read-out: Caspase-3 (Homo sapiens) (UniProt P42574); test: LTEA_HepaRG_CASP3: Life Technologies and Expression Analysis (LTEA) Assay for cysteine-aspartic acid protease (CASP3) using HepaRG (AID 2283477)
How it was run: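 Expression of CASP3 was quantified by TaqMan qRT-PCR against three housekeeping genes (ACTB, GAPDH, POLR2A), bidirectionally versus 0.5% DMSO. HepaRG cultures received compounds in duplicate, top 100 uM with half-log steps, for 48 h in serum-free induction medium.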

[18] = read-out: Cytochrome P450 (CYP24A1), CYP24A1 (gene 1591); test: LTEA_HepaRG_CYP24A1: Life Technologies and Expression Analysis (LTEA) Assay for Cytochrome P450 (CYP24A1) using HepaRG (AID 2283478)
How it was run: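 mRNA of CYP24A1 quantified by TaqMan qRT-PCR (ACTB/GAPDH/POLR2A normalization) after 48 h chemical exposure of HepaRG cells, top concentration 100 uM, half-log steps, 0.5% DMSO vehicle, duplicates. Curves fitted bidirectionally against DMSO baseline.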

Measured: AC50

Sequence of Apoptosis regulator Bcl-2 (Homo sapiens) (P10415 whole entry, looked up): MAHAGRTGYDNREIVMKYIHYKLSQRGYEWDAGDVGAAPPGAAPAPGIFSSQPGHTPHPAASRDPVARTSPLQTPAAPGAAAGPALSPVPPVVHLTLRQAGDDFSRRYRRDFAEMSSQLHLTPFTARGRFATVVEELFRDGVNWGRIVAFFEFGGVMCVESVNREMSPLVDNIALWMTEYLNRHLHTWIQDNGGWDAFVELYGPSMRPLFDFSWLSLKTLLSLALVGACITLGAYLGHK
Sequence of Broad substrate specificity ATP-binding cassette transporter ABCG2 (Homo sapiens) (Q9UNQ0 whole entry, looked up): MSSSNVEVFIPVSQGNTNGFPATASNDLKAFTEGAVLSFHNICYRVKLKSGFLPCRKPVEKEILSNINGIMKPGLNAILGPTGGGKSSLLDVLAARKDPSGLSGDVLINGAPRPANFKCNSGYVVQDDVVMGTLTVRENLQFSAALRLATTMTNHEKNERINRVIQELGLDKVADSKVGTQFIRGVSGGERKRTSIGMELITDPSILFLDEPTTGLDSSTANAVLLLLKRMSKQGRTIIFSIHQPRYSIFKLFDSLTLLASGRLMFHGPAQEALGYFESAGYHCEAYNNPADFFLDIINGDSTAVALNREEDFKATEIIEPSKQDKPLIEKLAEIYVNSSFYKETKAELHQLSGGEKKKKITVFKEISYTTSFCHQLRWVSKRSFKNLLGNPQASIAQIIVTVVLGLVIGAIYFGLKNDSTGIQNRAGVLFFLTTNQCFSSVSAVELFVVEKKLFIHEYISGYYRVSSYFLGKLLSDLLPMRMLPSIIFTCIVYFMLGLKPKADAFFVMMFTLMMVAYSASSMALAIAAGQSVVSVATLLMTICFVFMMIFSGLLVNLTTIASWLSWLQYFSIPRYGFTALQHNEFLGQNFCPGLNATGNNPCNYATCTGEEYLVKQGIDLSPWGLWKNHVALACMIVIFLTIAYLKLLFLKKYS
Sequence of Caspase-3 (Homo sapiens) (P42574 whole entry, looked up): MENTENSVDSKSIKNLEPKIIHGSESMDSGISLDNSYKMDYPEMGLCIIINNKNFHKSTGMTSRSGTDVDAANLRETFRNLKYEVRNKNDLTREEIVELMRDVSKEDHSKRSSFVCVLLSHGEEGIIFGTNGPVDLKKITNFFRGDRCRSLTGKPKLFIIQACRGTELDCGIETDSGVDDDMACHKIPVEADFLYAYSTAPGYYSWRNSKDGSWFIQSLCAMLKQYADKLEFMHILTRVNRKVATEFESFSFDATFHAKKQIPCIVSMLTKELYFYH

CCCCCCCc1ccc(O)cc1
inactive: all assays above

Cc1ccc(N)cc1N
inactive: all assays above

ClC1=C(Cl)C2(Cl)C3C(Cl)C(Cl)CC3C1(Cl)C2(Cl)Cl (stereo not given)
active: [1] 6.37 µM | [5] 8.61 µM | [6] 21.4 µM | [7] 85.9 µM | [9] 9.92 µM | [12] 15.2 µM | [14] 50 µM
inactive: all other assays above

CCOP(=S)(OCC)SCSCC
inactive: all assays above

OCC1CO1 (stereo not given)
inactive: all assays above
